Only some compounds are listed: those with a hit (about 1.6% of all), similar ones and a draw of the others.
KCNQ2 block – blocks the rat KCNQ2 potassium channel; AID 2156; B-score at 10 µM; 1.1% of 310,000 active; CHO-K1 KCNQ2, FluxOR thallium flux, 20 min; hits give low values;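 active = fluorescence ratio B-score at most minus 3 library SDs, with starting brightness B-score within 2 library SDs, cut at about -5.5 in these data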
KCNQ2 enhance – enhances the rat KCNQ2 potassium channel. CHO-K1 KCNQ2, FluxOR thallium flux fluorescence; hits give high values. B-score at 10 µM. 0.54% of 310,000 active;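 active = fluorescence ratio B-score at least 3 SD of library B-scores, with initial fluorescence B-score within 3 of them, cut at about 5.3 in these data; same plate scores as AID 2156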;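 also: B-score of peak minus minimum over baseline fluorescence ratio after K+ and Tl+ stimulus; positive B-score means potentiation of KCNQ2 with more thallium influx and brighter signal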
Kir21 confirm – confirmation of mouse Kir2.1 potassium channel inhibitors. Tl flux remaining, % of negative control (hits give low values), % at 10 µM. shares compounds with KCNQ2 enhance. 41% of 2,300 active. Kir2.1-expressing cells, FluxOR thallium flux fluorescence; hits give low values;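 active = Primary-screen hit whose thallium flux fell at least 3 control SD below untreated wells in both duplicates, with normal baseline fluorescence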;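 also: 0% = blank wells without stimulus and 100% = stimulated no-compound controls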
HEK293 Tl flux – alters thallium flux in parental HEK293 cells, Kir2.1 counter-screen; shares compounds with KCNQ2 enhance; FluxOR thallium flux fluorescence; 0% = unstimulated blank wells; FluxOR signal as % of negative control (100 = no effect), % at 10 µM; 19% of 2,300 active;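 active = dye signal at least 3 control SD above or below untreated wells in both duplicates, raw fluorescence within 3, either direction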;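 also: percent is based on the flux ratio of peak minus minimum fluorescence over baseline F0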
CHO-K1 ctr – parental CHO-K1 activity in KCNQ2 potentiator counter-screen; shares compounds with KCNQ2 enhance; parental CHO-K1 cells, FluxOR thallium flux fluorescence; zero = vehicle mean+3SD, 100% = vehicle-minus-blank window; activity increase over 3SD of controls, % at 10 µM; 43% of 1,200 active; AID 2282;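 active = signal rise of at least 3 SD above the untreated control mean, in both duplicate wells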;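 also: counter screen of KCNQ2 potentiator hits so any rise reflects channel-independent effects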
KCNQ1 sel pot – human KCNQ1 counter-target activity of KCNQ2 potentiators; activation over 3SD threshold, % at 10 µM; CHO KCNQ1 stable, FluxOR thallium flux fluorescence; beyond 3SD, as % of vehicle-control signal; AID 2283; shares compounds with KCNQ2 enhance; 28% of 1,200 active;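 active = fluorescence ratio rise of at least 3 SD of vehicle wells above their mean, in both replicate wells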;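 also: 0% = vehicle mean plus 3 SD and 100% = vehicle minus unstimulated blank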
KCNQ2 pot confirm – rat KCNQ2 channel potentiator confirmation; shares compounds with KCNQ2 enhance; CHO-KCNQ2 cells, FluxOR thallium flux fluorescence; potentiation, less the hit threshold, % at 10 µM; 68% of 1,200 active;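 active = fluorescence ratio rising 3 SD or more over the vehicle control mean in both replicates, plus primary screen hit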;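 also: peak minus minimum thallium fluorescence divided by baseline after K/Tl stimulus; 0% = vehicle mean plus 3 SD and 100% = vehicle minus unstimulated blank difference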
Kir21 spec – selectivity of KCNQ2 potentiators: effect on mouse Kir2.1 | shares compounds with KCNQ2 enhance | HEK293 Kir2.1, FluxOR thallium flux fluorescence | activity over 3SD threshold, % at 10 µM | 2% of 1,200 active | AID 2345;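 active = fluorescence ratio rise of at least 3 SD above the vehicle-control mean, seen in both replicates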;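 also: 0% = vehicle mean plus 3 SD and 100% = vehicle minus no-stimulus blank window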
KCNQ2 W236L MoA – rat KCNQ2 W236L mutant potentiation by KCNQ2 potentiators; current increase over 3SD of negative controls (%), hits give high values, % at 25 µM; 10% of 940 active; shares compounds with KCNQ2 enhance; CHO KCNQ2-W236L, automated patch clamp current;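 active = current increase at least 3 SD of the untreated controls above them in both duplicate recordings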
Target sequence (O88943 whole entry W236L, looked up): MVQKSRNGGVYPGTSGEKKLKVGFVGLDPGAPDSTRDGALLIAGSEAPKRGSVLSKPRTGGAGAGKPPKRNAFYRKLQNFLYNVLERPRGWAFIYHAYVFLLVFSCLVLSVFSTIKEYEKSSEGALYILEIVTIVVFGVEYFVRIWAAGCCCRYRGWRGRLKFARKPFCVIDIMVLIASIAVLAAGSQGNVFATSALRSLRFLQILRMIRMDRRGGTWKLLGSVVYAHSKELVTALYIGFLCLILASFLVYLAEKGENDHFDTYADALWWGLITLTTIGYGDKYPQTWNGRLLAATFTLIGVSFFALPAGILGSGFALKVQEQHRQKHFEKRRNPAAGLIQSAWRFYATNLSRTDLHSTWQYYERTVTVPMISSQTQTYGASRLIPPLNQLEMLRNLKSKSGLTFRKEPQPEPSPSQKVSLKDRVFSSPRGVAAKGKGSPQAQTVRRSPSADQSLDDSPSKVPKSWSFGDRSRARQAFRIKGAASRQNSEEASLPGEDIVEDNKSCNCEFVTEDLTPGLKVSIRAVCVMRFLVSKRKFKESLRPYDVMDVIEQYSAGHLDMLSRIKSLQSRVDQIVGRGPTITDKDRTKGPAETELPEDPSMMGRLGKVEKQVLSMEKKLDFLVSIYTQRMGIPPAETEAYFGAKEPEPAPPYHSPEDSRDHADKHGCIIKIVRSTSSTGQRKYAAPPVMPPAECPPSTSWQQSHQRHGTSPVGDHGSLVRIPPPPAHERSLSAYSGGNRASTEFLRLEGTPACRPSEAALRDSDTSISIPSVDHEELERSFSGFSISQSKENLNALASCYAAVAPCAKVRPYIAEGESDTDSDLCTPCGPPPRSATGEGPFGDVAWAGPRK
Active calls of the source: *; i = inactive; / = no result shown.

SMILES | KCNQ2 block | KCNQ2 enhance | Kir21 confirm | HEK293 Tl flux | others
CC(C)NC(=O)C1CCN(C2CCN(C(=O)c3cc4c(s3)CCCCC4)CC2)CC1 | i | / | / | /
COc1cc(/C=C/c2ccc3cccc(O)c3n2)cc(Br)c1OC | i | / | / | /
CC12CCC(C(=O)Nc3cc(Cl)ccc3Cl)(C(Br)C1=O)C2(C)C (configuration not stated) | i | / | / | /
CCOC(=O)N1CCC(n2c(SCC(=O)NCc3ccccc3)nc3ccccc3c2=O)CC1 | i | / | / | /
CCS(=O)(=O)c1ncc(Cl)c(C(=O)Nc2ccc(S(=O)(=O)N(C)c3ccccc3)cc2)n1 | i | / | / | /
CN(Cc1ccccc1)C(NC(=O)c1ccco1)C(Cl)(Cl)Cl (configuration not stated) | i | 0.56 | / | /
C=CS(=O)(=O)c1sc(Cl)c(N2CCOCC2)c1[N+](=O)[O-] | -6.8* | -6.8 | 20%* | 48%*
CNC(=O)COC(=O)c1cc(-c2ccco2)nc2ccccc12 | i | / | / | /
N#C/C(=N\Nc1cccc(C(F)(F)F)c1)C(=O)c1ccsc1 | i | 3 | / | /
Cc1ccccc1NC(=O)C(=O)NNC(=O)COc1ccc2ccccc2c1 | i | 7* | i | 248%* | CHO-K1 ctr=-4;KCNQ1 sel pot=-15;KCNQ2 pot confirm=20*;Kir21 spec=-21;KCNQ2 W236L MoA=i
Cc1cn(-c2cc(NC(=O)c3ccc(C)c(NC(=O)c4cccc(-c5cn[nH]c(=O)c5)c4)c3)cc(C(F)(F)F)c2)cn1 | i | 1.8 | / | /
CC(NC(=O)Cc1ccc(S(=O)(=O)N2CCOCC2)s1)c1ccc(Cl)c(Cl)c1 (configuration not stated) | i | 1.2 | / | /
COc1ccccc1C(=O)NNC(=O)C(=O)Nc1ccc(C)cc1 | i | 22* | i | 416%* | CHO-K1 ctr=-21;KCNQ1 sel pot=25*;KCNQ2 pot confirm=47*;Kir21 spec=-17;KCNQ2 W236L MoA=i
O=C(CNC(=O)c1ccc(S(=O)(=O)N2CCCC2)cc1)N/N=C/c1ccco1 | i | 0.04 | / | /
CCc1nc2sc3c(c2c(=S)[nH]1)CC(C)(C)OC3 | i | 1.3 | / | /
Cc1cc2c3c([nH]c2cc1S(=O)(=O)N1CCC2(CC1)OCCO2)CC(C)(C)CC3=O | i | 5.5* | i | 62%* | CHO-K1 ctr=-3;KCNQ1 sel pot=-24;KCNQ2 pot confirm=-11;Kir21 spec=-27
O=[N+]([O-])c1ccc(S(=O)(=O)c2ccccc2)nc1 | -5.9* | -5.9 | i | 70%*
CCOc1cccc2cc(C(=O)NCc3ccccc3)c(=N)oc12 | i | / | / | /
C=COCCNC(=S)N1CCOCCOCCN(C(=S)NCCOC=C)CCOCC1 | i | / | / | /
CCn1ccnc1CN(C)Cc1nc(-c2ccc(C(=O)OC)cc2)no1 | i | 0.01 | / | /
CCOc1ccc(CCNS(=O)(=O)c2ccc3c(c2)N(C(C)=O)CCO3)cc1OCC | i | 0.05 | / | /
CC(C(=O)Nc1ccccc1)C(=O)Nc1ccccc1 | i | 0.59 | / | /
COc1ccc(OC)c(NC(=O)NNC(=O)COc2ccc(-c3ccccc3)cc2)c1 | i | / | / | /
CCOC(=O)c1csc(N/N=C2\CCc3ccccc32)n1 | i | 2.9 | / | /
COc1ccc(SCC(=O)c2cc(C)c(OC(=S)N(C)C)c(C)c2)cc1 | i | / | / | /
SMILES | KCNQ2 block | KCNQ2 enhance | Kir21 confirm | HEK293 Tl flux | others
CC1CCC(C(C)C)C(OC(=O)Cn2c(-c3ccccc3)[n+](C)c3ccccc32)C1 (configuration not stated) | i | / | 26%* | i
CC(C)n1cnc2c(N(C)c3ccccc3)nc(N(CCN(C)C)Cc3ccccc3)nc21 | i | / | 48%* | i
CCc1ccc2[nH]c(O)c(N=NC3=NC(=O)CS3)c2c1 | i | / | / | /
CC(C)(C)c1nc(NC(=O)Nc2ccccc2)sc1Br | i | 2 | / | /
Cc1ccc(CN2CCN(/N=C/c3cccn3C)CC2)c(C)c1 | i | / | / | /
CCc1ccc(S(=O)(=O)/N=C2\C=C(Nc3cccc(C(=O)O)c3)C(=O)c3ccccc32)cc1 | i | 1.2 | / | /
Nc1ccc(S(=O)(=O)c2ccccc2)nc1 | i | / | / | /
CCC(=NCc1ccco1)c1c(C(F)(F)F)[nH]n(-c2nc3ccccc3s2)c1=O | i | 7.8* | i | i | CHO-K1 ctr=-7;KCNQ1 sel pot=-12;KCNQ2 pot confirm=-19;Kir21 spec=-38
COc1cc(OC)cc(N2C(=O)CC(N3CCC(C(=O)N4CCCCC4)CC3)C2=O)c1 (configuration not stated) | i | / | / | /
C#CC(CO)N(CCN(Cc1ccccc1)C(C#C)CO)Cc1ccccc1 (configuration not stated) | i | / | 62%* | i
CCOC(=O)CC(NC(=O)Cc1ccc(F)cc1)c1ccccc1Cl (configuration not stated) | i | 0.18 | / | /
CCOc1ccc(C(C)=O)cc1CSc1nnnn1-c1ccc(O)cc1 | i | / | 62%* | i
CC1=C(C(=O)OC2CCCCC2)C(c2cccc([N+](=O)[O-])c2)NC(=O)N1 (configuration not stated) | i | 1.7 | / | /
CC(NCc1cc(Br)ccc1OCC(=O)NCc1ccccc1)c1ccccc1 (configuration not stated) | i | / | 43%* | i
Cc1cc(C)n2nc(C(=O)NNC(=O)c3ccccc3)nc2n1 | i | / | / | /
O=[N+]([O-])c1ccc(N/N=C/c2ccccc2O)cc1 | i | 7.9* | i | 74%* | CHO-K1 ctr=56*;KCNQ1 sel pot=-20;KCNQ2 pot confirm=-24;Kir21 spec=-43
Cc1ccc(NC(=O)CSCC(=O)Nc2ccccc2N2CCCC2)cc1 | i | 1.4 | 74%* | 74%*
CC(Oc1ccc(Cl)cc1Cl)C(=O)N(C)c1ccccc1 (configuration not stated) | i | / | 50%* | i
Cc1ccc(Cl)c2c(N=Nc3ccccc3)c(O)[nH]c12 | i | / | / | /
CCC(CC)C(=O)Nc1ccccc1NC(C)=O | i | 1.6 | / | /
CC(NC(=O)c1ccc(F)cc1)C1CC2CCC1C2 (configuration not stated) | i | / | / | /
CC12CC3CC(C)(C1)CC(C(=O)NCc1cccnc1)(C3)C2 | i | / | / | /
COc1ccc(CCNC(=O)Cc2ccc(NC3=NC4CS(=O)(=O)CC4S3)cc2)c(OC)c1 (configuration not stated) | i | 0.67 | / | /
COc1ccc(C(O)Cc2nccn2C)cc1 (configuration not stated) | i | / | / | /
Cc1ccc(-n2cc(C(=O)c3cc(Cl)ccc3O)cc(C#N)c2=O)cc1 | i | / | / | /
Cn1c(=O)c(C(=O)Nc2ccccc2S(N)(=O)=O)c(O)c2ccccc21 | i | 6* | i | i | CHO-K1 ctr=-19;KCNQ1 sel pot=-11;KCNQ2 pot confirm=-4;Kir21 spec=-35
Cc1cc(C)c2nc(N(CCCN(C)C)C(=O)C3=COCCO3)sc2c1 | i | / | / | /
